# Bioassay records as filed in PubChem.
# SMN2 splice up: increases expression of the SMN2 splice variant. HEK293 SMN2-luciferase splicing reporter, luminescence, 30-36 h. AID 1458. Potency, µM (titrated, usually from 46.1 µM), inactives show at the highest dose activity change, positive = activation, usual class: activators. 2.8% of 210,000 active; note: % of control where 0% means no effect; nearly all actives have a fitted effect of over 55% in size
#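 HEK293 cells carry an SMN2 minigene-luciferase reporter in which exon 7 inclusion puts luciferase in frame. Cells were seeded at 2000 cells/well, attached for 10-12 hours, then exposed to compounds for 30-36 hours at 37C before ONE-Glo luminescence.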
# KinaseGlo FLuc: Kinase-Glo luciferase inhibition (counter-screen); AID 1379; Potency, µM (highest dose often 38.3 µM), for the others: top-dose activity change, negative = inhibition, actives largely listed as inhibitors; 0.28% of 200,000 active; Kinase-Glo luciferase, ATP luminescence, 8 min; Q27757; note: % is set by controls: 0 for no effect and ±100 for the full control effect; nearly all actives have a fitted effect of over 60% in size
#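 Compounds were added to a substrate mix at pH 7.2 (50 mM imidazole, 10 uM ATP, within the enzyme's linear range), followed by Kinase-Glo detection reagent; luminescence was measured after 8 minutes at ambient temperature.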
# FLuc modulator: counter-screen for miR-21 project: firefly luciferase inhibitors or activators. P08659. purified FLuc, Km substrates, luminescence inhibition. Potency, µM (top dose mostly 57.5 µM), without a hit: top-dose activity change, negative = inhibition, hits mostly inhibitors. 6.9% of 360,000 active. AID 588342;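 note: plate controls were vehicle for no effect and reference inhibitor for full effect; nearly all actives have a fitted effect of over 55% in size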
# Target sequence (P08659 whole entry, looked up): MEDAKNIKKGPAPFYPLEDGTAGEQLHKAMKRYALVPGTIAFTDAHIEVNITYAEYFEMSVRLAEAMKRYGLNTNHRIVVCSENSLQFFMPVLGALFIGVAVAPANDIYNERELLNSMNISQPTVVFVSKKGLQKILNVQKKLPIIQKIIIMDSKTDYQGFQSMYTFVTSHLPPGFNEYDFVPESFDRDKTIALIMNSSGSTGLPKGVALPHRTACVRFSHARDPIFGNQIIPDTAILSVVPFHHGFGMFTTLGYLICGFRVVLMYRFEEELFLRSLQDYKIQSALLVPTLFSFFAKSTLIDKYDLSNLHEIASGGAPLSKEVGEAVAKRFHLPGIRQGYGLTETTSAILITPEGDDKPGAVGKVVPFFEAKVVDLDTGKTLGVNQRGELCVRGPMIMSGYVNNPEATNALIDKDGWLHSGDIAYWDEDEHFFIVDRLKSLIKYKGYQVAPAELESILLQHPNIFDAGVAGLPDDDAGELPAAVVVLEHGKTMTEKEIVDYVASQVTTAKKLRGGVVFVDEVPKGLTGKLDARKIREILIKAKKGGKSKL
#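 Purified P. pyralis luciferase, 10 nM final, with Km-level 10 uM D-luciferin and 10 uM ATP in 50 mM Tris acetate pH 7.5, 10 mM Mg acetate, 0.01% Tween-20, 0.05% BSA; 6-point qHTS titration about 60 µM downward; luminescence read.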
# Rab9 prom act: activators of Rab9 promoter; Huh7 Rab9 promoter-luciferase reporter, luminescence, 24 h; Potency, µM (doses to about 9.22 µM), without a hit: at the top dose activation, negative = inhibition, most hits filed as activators; 2.8% of 320,000 active; note: % of control where 0% means no effect; nearly all actives have a fitted effect of over 60% in size
#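 Promoter activation is measured as luciferase luminescence in Huh7 cells stably transfected with a Rab9 promoter–luciferase construct, following 24 h compound exposure at 37 °C and 10 min reagent incubation at ambient temperature.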
# NPC1 prom act: activates the NPC1 promoter. Huh7 NPC1 promoter luciferase reporter, 24 h. Potency, µM (titrated, usually from 9.22 µM), for inactives: at the top dose activation, most hits filed as activators. 2.4% of 320,000 active. AID 485313; note: % of control where 0% means no effect; nearly all actives have a fitted effect of over 60% in size
#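 Huh7 reporter cells (NPC1 promoter driving luciferase) are dosed with compound for 24 h at 37 °C, 5% CO2; luciferase detection reagent is then added and luminescence measured after 10 min at ambient temperature.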
# Numbers without * were called inactive; ? = inconclusive; · = no result shown; [ ] = remark or other dose. Compounds with a hit are over-represented: about 7.3% of the library has one in this group of screens. Calls come from the whole dose curve; as a rule, active = well fitted curve in the direction sought with a large enough effect; inconclusive = small, poorly fitted or top-dose-only effect, or another doubt; inactive = no such curve, though single readings can be large; an effect the other way counts as inactive or inconclusive. Potency is the fitted concentration of half-maximal effect.
SMILES,SMN2 splice up,KinaseGlo FLuc,FLuc modulator,Rab9 prom act,NPC1 prom act
O=C(c1cc(-c2ccccc2Cl)nc2ccccc12)N1CCN(c2ccccc2O)CC1,·,·,4.8%,0.6%,-0.8%
Clc1ccc(-c2nsc(N3CCOCC3)n2)c(Cl)c1,·,·,4.26µM*,1µM*,0.794µM*
COc1ccc(NC(=O)Nc2cccnc2)cc1,24.0%,-25.1%,16.9µM*,25.1%,23.5%
CCOC(=O)c1sc2nc(C)cc(C)c2c1N,?,-3.4%,-50.7%,24.6%,23.3%
Cc1ccc(NC(=O)CC2CCCC2)c(Br)c1,·,·,15.1µM*,?,?
Cc1ccc(N(Cc2cccs2)C(=O)C(C)Oc2ccc(Cl)c(C)c2)cc1 (centres undefined),·,·,-17.7%,·,·
NS(=O)(=O)c1ccc(CCNc2nc3c(-c4cccc(F)c4)nnn3c3ccc(Cl)cc23)cc1,20.3%,·,-3.9%,·,·
CC1CCN(S(=O)(=O)c2ccc3c(ccc(=O)n3CC(=O)NCc3ccccc3Cl)c2)CC1,·,·,-1.7%,·,·
COC(=O)c1c(NC(=O)c2ccc(OC)cc2OC)sc2c1CCCCC2,9.4%,·,6.01µM*,·,·
COc1ccc(NC(=O)CC2C(=O)N(c3ccccc3)C(=O)N2C2CCCCC2)cc1 (centres undefined),-3.3%,·,-1.1%,·,·
C/C(=N\NC(=O)c1c(Cl)cnn1C)c1cccc(NC(=O)C(C)C)c1,-10.1%,2.8%,?,-7.1%,-3.4%
Cc1ccc2c(c1)C(=O)c1c(C(=O)O)cccc1-2,-11.3%,3.0%,-15.9%,-0.7%,-0.3%
CCOc1ccc(NS(=O)(=O)c2ccc(C)c(C(=O)O)c2)cc1,·,0.3%,·,·,·
COc1ccc(-c2nnc(Nc3nc4c(OC)cccc4s3)o2)c(OC)c1,-9.8%,-0.2%,9.53µM*,2.3%,0.2%
C/C(=N\NC(=O)c1cc(-c2ccc(C)s2)nc2ccccc12)c1cccnc1,·,·,0.953µM*,?,?
Nc1c(C(=O)Nc2ccc(Cl)c(C(=O)O)c2)sc2nc3c(cc12)CCCC3,·,·,2.69µM*,?,?
COC(=O)c1ccc(C2OCC(C)(C)CO2)cc1,?,-1.6%,26.9µM*,?,?
COC(=O)c1ccccc1N/C=C/C(=O)c1ccc(Br)cc1,11.2µM*,-5.6%,16.9µM*,?,24.8%
CN(c1ccccc1)S(=O)(=O)c1ccc(NC(=O)c2cc(=O)c3ccccc3o2)cc1,2.4%,·,-1.9%,·,·
C[C@]12CC[C@H]3c4ccc(O)cc4CC[C@@H]3[C@H]1CC[C@@H]2OC(=O)CCc1ccccc1,6.1%[9.22 µM],-9.1%[7.66 µM],·,·,·
Cc1ccn2c(=O)cc(COc3ccc(NC(=O)c4ccccc4F)cc3)nc2c1,·,·,-2.0%,·,·
CCn1c2ccccc2c2cc(CN3CCN(Cc4ccccc4Cl)CC3)ccc21,-8.4%,·,-0.7%,·,·
CCOc1cc(/C=C2\COc3ccccc3C2=O)cc(Br)c1OCC(=O)N(C)C,·,·,?,2.6%,-15.6%
N#C/C(=C\c1ccccc1)C(=O)Nc1cccnc1,·,·,?,10.0%,0.5%
CCC(C)Cn1c(/C=C/c2ccccc2)nc2ccccc21 (centres undefined),22.7%,·,6.75µM*,·,·
SMILES,SMN2 splice up,KinaseGlo FLuc,FLuc modulator,Rab9 prom act,NPC1 prom act
O=C(CSc1nnc(NC(=O)c2cccc(F)c2)s1)NCC1CCCO1 (centres undefined),·,·,6.01µM*,23.4%,15.1%
Cc1cc(C)[n+]2[nH]c(N)c(N=Nc3ccccc3)c2n1,·,·,15.1µM*,7.5%,9.4%
CCOc1ccc(/C=N/NC(=O)c2cc(-c3ccccc3)nc3ccccc23)cc1O,·,·,15.1µM*,0.5%,0.5%
CCN(CC(=O)Nc1c(F)cccc1F)C(=O)c1ccc(COc2ccccc2)cc1,·,·,1.5%,6.5%,1.6%
COc1ccc2c(c1)S/C(=C\C(=O)c1ccncc1)N2C,1.8%,-8.2%,6.75µM*,?,?
CCc1nnc(NC(=S)Nc2ccccc2)s1,22.4µM*,1.0%,?,?,?
Cc1cccc(NC(=S)NC(=O)/C=C/c2ccccc2)n1,12.4%,-0.5%,-1.8%,2.51µM*,?
CCOc1ccc2nc(NC(=O)c3nc(SCc4ccccc4C)ncc3Cl)sc2c1,11.3%,·,-11.6%,·,·
CCOc1c(OC(C)=O)ccc(/C=C/c2ccc3cccc(OC)c3n2)c1[N+](=O)[O-],?,1.2%,6.01µM*,13.5%,?
COc1ccc(N(C)C(=O)Nc2ccc3nsnc3c2)cc1,-22.1%,1.7%,-24.8%,2.9%,-1.0%
O=C(NCCCNC(=O)c1cc(Cl)ccc1Cl)c1ccccn1,·,·,-0.5%,1.3%,-0.5%
Nc1ccc2nc(-c3ccccc3)[nH]c2c1,17.8µM*,?,7.57µM*,3.16µM*,3.16µM*
O=C(Nc1ccccc1C(F)(F)F)c1cc(-c2ccc3c(c2)OCCO3)on1,·,·,0.379µM*,·,·
CC(=O)c1ccc(C(=O)N(Cc2cccnc2)c2nc3c(Cl)cccc3s2)cc1,·,·,-13.3%,·,·
Cc1nc2ccccn2c1-c1nnco1,-0.8%,-1.5%,-1.0%,2.3%,8.6%
COc1ccc(NC(=O)CN(C)C(=O)c2ccc(-c3ccccc3Cl)o2)cc1,·,·,23.9µM*,0.1%,-1.2%
Cc1nc2ccc(N=NC3=C(O)CCCC3=O)cc2s1,?,-13.7%,10.7µM*,-2.9%,4.9%
COc1ccccc1NC(=O)n1ncc2c(C)cccc21,·,·,-6.9%,·,·
Cc1cccc(C)c1NC(=O)CSc1nc2ncccc2o1,·,·,-2.5%,·,·
O=C(O)/C=C/c1ccc2ccccc2n1,-11.3%,5.0%,1.8%,1.0%,-1.4%
CCn1c(Cc2ccccc2)nnc1SCC(=O)Nc1ccc(N2CCOCC2)c(Cl)c1,-35.3%,-2.7%,15.1µM*,-2.0%,10.7%
O=C(Nc1ccc(CN2CCOCC2)cc1)c1ccc(Cl)cc1Cl,·,·,?,-0.3%,15.3%
COc1cc(/C=C/c2cc(C(=O)O)c3ccccc3n2)cc(OC)c1O,7.0%,-2.6%,9.53µM*,-8.6%,-0.2%
COc1cccc(Nc2ccc(Nc3cccc(OC)c3)nn2)c1,4.1%,0.6%,19µM*,-7.2%,-1.8%
CCc1ccc(-n2c(N3CCN(c4cccc(C)c4C)CC3)nc3ccccc3c2=O)cc1,0.7%,·,0.6%,·,·
SMILES,SMN2 splice up,KinaseGlo FLuc,FLuc modulator,Rab9 prom act,NPC1 prom act
Cc1ccc(C)c(N2CCN(C(=O)CS(=O)(=O)c3cccc4nsnc34)CC2)c1,·,·,-7.6%,·,·
CCOC(=O)c1ccc(NC(=O)c2ccc3c(c2)OCO3)cc1,16.2%,-6.6%,?,?,26.6%
N#C/C(=C\c1ccccn1)c1nc2ccccc2s1,15.1%,-18.9%,3.38µM*,?,1.7%
O=C(Nc1nc2ccccc2[nH]1)c1cccc(Br)c1,·,·,2.39µM*,3.55µM*,?
Cc1nn(-c2ccccc2)cc1/C=N/NC(=O)c1cccs1,·,·,?,22.7%,0.9%
Cc1cc2nn(-c3cccc4ccccc34)nc2cc1N,12.6µM*,0.3%,4.78µM*,2.82µM*,?
CCCNC(=O)Cn1nc(-c2ccc(F)cc2)c2cnc3ccc(F)cc3c21,·,·,-1.5%,·,·
Cc1ccc(O)c(NC(=O)c2noc(C(C)C)c2[N+](=O)[O-])c1,29.5%,-1.1%,19µM*,-2.8%,-1.7%
